These results are taken from PubChem BioAssay (Tox21).

Several values for one entry are separate records, joined by “and”; a condition that tells them apart may be missing. Equal entries are not always repeated. Inconclusive results are not listed. Some compounds were tested as several samples or in several runs, with calls that do not always agree. Activity calls are given as the source filed them. Unless noted, calls follow the shape of the dose curve; as a rule, active = well fitted curve in the direction sought with a large enough effect in the repeat runs; inconclusive = weak or mixed curves; inactive = no such curve, though single readings can be large; an effect the other way counts as inactive or inconclusive.

Test [1] can be described thus: qHTS assay to identify small molecule agonists of the peroxisome proliferator-activated receptor delta (PPARd) signaling pathway - cell viability counter screen (AID 743211). Also: nearly all actives have a fitted effect of over 55% in size. Also: potency is read from the fitted curve at half-maximal effect. Summed up:
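PPARd-bla HEK293H cells (3000/well) were pre-incubated 5 h at 37 C, then exposed to compound for 17 h at 37 C. After 2 h with LiveBLAzer substrate, CellTiter-Glo was added to the same wells; luminescence read after 30 min at room temperature.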
In general terms: Quantitative high-throughput screening tests each substance at several concentrations.

In test [2] the target is Peroxisome proliferator-activated receptor delta (Homo sapiens) (UniProt Q03181). Kind of test: qHTS assay to identify small molecule agonists of the peroxisome proliferator-activated receptor delta (PPARd) signaling pathway (AID 743212; calls by dose curve). Summed up: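 GeneBLAzer PPARd UAS-bla HEK293H cells (beta-lactamase reporter under UAS control), plated and rested 5 h at 37 C, then exposed to compounds in DMSO at 37 C; LiveBLAzer B/G FRET substrate added, 2 h room temperature, fluorescence read.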
Chain of Peroxisome proliferator-activated receptor delta (Homo sapiens) (Q03181 whole entry, looked up): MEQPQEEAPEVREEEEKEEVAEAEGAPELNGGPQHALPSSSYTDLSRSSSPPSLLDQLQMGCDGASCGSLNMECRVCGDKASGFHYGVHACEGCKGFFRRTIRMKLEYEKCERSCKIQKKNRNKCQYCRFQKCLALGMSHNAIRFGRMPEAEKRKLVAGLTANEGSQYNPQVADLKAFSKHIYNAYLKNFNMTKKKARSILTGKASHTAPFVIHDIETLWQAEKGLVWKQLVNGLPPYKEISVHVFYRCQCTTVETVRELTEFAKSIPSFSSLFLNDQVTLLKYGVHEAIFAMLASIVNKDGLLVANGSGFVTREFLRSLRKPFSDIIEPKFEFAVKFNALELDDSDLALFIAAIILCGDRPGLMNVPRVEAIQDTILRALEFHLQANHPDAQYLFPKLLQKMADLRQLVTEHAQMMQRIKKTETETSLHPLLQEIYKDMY

Test [3] can be described thus: qHTS assay to identify small molecule antagonists of the peroxisome proliferator-activated receptor delta (PPARd) signaling pathway - cell viability counter screen (AID 743213). Also: nearly all actives have a fitted effect of over 50% in size. Summed up:
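Same-well viability: cells pre-incubated 5 h, dosed with compound plus 300 nM L165041, kept 17 h at 37 C, FRET substrate 2 h RT, then CellTiter-Glo 30 min RT and luminescence.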

In test [4] the target is Peroxisome proliferator-activated receptor delta (Homo sapiens) (UniProt Q03181). Kind of test: qHTS assay to identify small molecule antagonists of the peroxisome proliferator-activated receptor delta (PPARd) signaling pathway (AID 743215; active = well fitted inhibition curve with a large enough effect in the signal ratio in the repeat runs, not every such curve was filed as active; the % refers to the signal ratio;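 also: cells stimulated with agonist L165041 at 300 nM final during compound exposure; series mostly up to about 62 µM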). An outline of the steps: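 PPARd UAS-bla HEK293H cells were pre-incubated 5 h at 37 C, then given test compounds in DMSO plus agonist L165041 (300 nM final). After 17 h at 37 C, beta-lactamase FRET substrate was added; fluorescence read after 2 h at room temperature.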

Test [5] can be described thus: qHTS assay to identify small molecule agonists of the farnesoid-X-receptor (FXR) signaling pathway - cell viability counter screen (AID 743218). Also: nearly all actives have a fitted effect of over 45% in size. Also: potency is read from the fitted curve at half-maximal effect. An outline of the steps:
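FXR-UAS-bla HEK 293T cells, plated 5 h at 37 C, were exposed to compounds for 16 h at 37 C. CellTiter-Glo was then added to the same wells as the bla readout; luminescence read after 30 min at room temperature.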

The target in test [6] is Bile acid receptor (Homo sapiens) (UniProt Q96RI1). Put plainly: qHTS assay to identify small molecule agonists of the farnesoid-X-receptor (FXR) signaling pathway (AID 743220; active = well fitted activation curve with a large enough effect in the signal ratio in the repeat runs, not every such curve was filed as active; the % refers to the signal ratio). An outline of the steps: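 Beta-lactamase reporter under UAS control in GeneBLAzer FXR HEK 293T cells (5000/well) measured with LiveBLAzer FRET substrate after 2 h at room temperature. Compound exposure lasted 16 h at 37C.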
Chain of Bile acid receptor (Homo sapiens) (Q96RI1 whole entry, looked up): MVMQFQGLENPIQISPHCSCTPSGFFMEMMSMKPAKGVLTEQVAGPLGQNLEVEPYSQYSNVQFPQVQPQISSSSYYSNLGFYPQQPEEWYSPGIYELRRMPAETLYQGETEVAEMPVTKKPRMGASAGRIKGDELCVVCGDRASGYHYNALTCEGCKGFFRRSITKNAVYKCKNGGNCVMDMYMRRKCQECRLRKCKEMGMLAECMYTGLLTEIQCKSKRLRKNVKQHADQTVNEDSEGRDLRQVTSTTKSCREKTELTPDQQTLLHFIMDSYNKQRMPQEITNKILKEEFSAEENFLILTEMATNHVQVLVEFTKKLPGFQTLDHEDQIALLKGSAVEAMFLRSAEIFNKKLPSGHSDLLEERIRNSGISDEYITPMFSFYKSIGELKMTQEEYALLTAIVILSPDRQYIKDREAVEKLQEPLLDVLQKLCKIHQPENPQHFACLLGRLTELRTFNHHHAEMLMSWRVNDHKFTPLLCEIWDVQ

Test [7] is described as follows: qHTS assay to identify small molecule antagonists of the farnesoid-X-receptor (FXR) signaling pathway - cell viability counter screen (AID 743221; active = well fitted cell-killing curve with a large enough effect in the repeat runs, not every such curve was filed as active; also: nearly all actives have a fitted effect of over 50% in size; also: potency is read from the fitted curve at half-maximal effect). An outline of the steps:
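GeneBLAzer FXR-UAS-bla HEK 293T cells, compound plus chenodeoxycholic acid (50 uM final), 16 h at 37 C. CellTiter-Glo added to the same wells after the beta-lactamase read; luminescence read after 30 min at room temperature as viability.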

Test [8] is described as follows: qHTS assay to identify small molecule agonists of the vitamin D receptor (VDR) signaling pathway - cell viability counter screen (AID 743224). Also: nearly all actives have a fitted effect of over 50% in size. Also: potency is read from the fitted curve at half-maximal effect. Summed up: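 VDR-bla cells were preincubated 4 h at 37C/5% CO2, then exposed to compounds for 16 h. After the 2 h room-temperature bla FRET read, CellTiter-Glo was added to the same wells and luminescence read after 30 min.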

Test [9] is described as follows: qHTS assay to identify small molecule antagonists of the vitamin D receptor (VDR) signaling pathway - cell viability counter screen (AID 743225). Also: nearly all actives have a fitted effect of over 50% in size. Summed up: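 VDR-UAS-bla HEK 293T cells were plated and incubated 4 h at 37C, then dosed with compound plus 3 nM (final) 1-alpha,25-dihydroxyvitamin D3 for 16 h. After the 2 h beta-lactamase read, viability in the same wells was read as CellTiter-Glo luminescence after 30 min at room temperature.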

The nature of test [10]: qHTS assay to identify small molecule agonists of the NFkB signaling pathway (AID 1159509; active = well fitted curve in the direction sought with a large enough effect in the signal ratio in the repeat runs, not every such curve was filed as active; the % refers to the signal ratio; also: series mostly up to about 61 µM). An outline of the steps: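 NFkB-bla ME-180 cells with a beta-lactamase reporter under an NF-kB response element were plated overnight, treated with compounds in DMSO for 5 hr at 37 C, then loaded with FRET substrate for 1.5 hr at room temperature.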
A short description of test [11]: qHTS assay to identify small molecule agonists of the NFkB signaling pathway - cell viability counter screen (AID 1159515; calls by dose curve; also: series mostly up to about 61 µM; nearly all actives have a fitted effect of over 55% in size). An outline of the steps:
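NFkB-bla ME-180 cells, 2,000/well, were plated overnight at 37 C, 5% CO2, then exposed to compounds in DMSO for 5 hr. After the bla FRET read, CellTiter-Glo was added to the same wells; luminescence was read after 30 min at room temperature.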

A short description of test [12]: qHTS assay to identify small molecule agonists of the endoplasmic reticulum stress response signaling pathway (AID 1159516; active = well fitted activation curve with a large enough effect in the signal ratio in the repeat runs, not every such curve was filed as active; the % refers to the signal ratio). An outline of the steps:
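CellSensor ESRE-bla HeLa cells, carrying a beta-lactamase reporter driven by the ER stress response element, were plated overnight and exposed to compounds for 5 hr at 37 C. Reporter activity was read as FRET substrate fluorescence after 2 hr at room temperature.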

Test [13] is described as follows: qHTS assay to identify small molecule agonists of the endoplasmic reticulum stress response signaling pathway - cell viability counter screen (AID 1159517; calls by dose curve). An outline of the steps: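 Luminescence readout: CellTiter-Glo, 30 min RT, same wells as the ESRE-bla reporter read. HeLa ESRE-bla, 1,500 cells/well, o/n 37 C; cpd 5 hr 37 C/5% CO2.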
Test [14] in a line: qHTS assay to identify small molecule antagonists of the retinoid-related orphan receptor gamma (ROR-gamma) signaling pathway - cell viability counter screen (AID 1159520). Also: nearly all actives have a fitted effect of over 50% in size. An outline of the steps:
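Tet-on ROR gamma CHO cells (1,000/well) were plated 4 hr, given compounds in DMSO for 2 hr at 37 C, then induced with 1 uM final doxycycline for 16 hr. Viability was read as ATP by CellTiter-Glo luminescence after 30 min.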

Test [15] has as its target Nuclear receptor ROR-gamma (Homo sapiens) (UniProt P51449). Put plainly: qHTS assay to identify small molecule antagonists of the retinoid-related orphan receptor gamma (ROR-gamma) signaling pathway (AID 1159521). Summed up:
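Tet-on ROR-gamma CHO cells with ROR response element-luciferase reporter; compounds added 2 hr before 1 uM doxycycline induction, then 16 hr at 37 C. Antagonism scored as decreased ONE-Glo luminescence.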

Test [16] can be described thus: qHTS assay to identify small molecule agonists of the AP-1 signaling pathway - cell viability counter screen (AID 1159525; calls by dose curve; also: nearly all actives have a fitted effect of over 55% in size). Summed up:
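ME-180 AP-1-bla, 2500 cells/well, Opti-MEM + 0.5% dialyzed FBS; overnight 37 °C; cpd 15-pt titration, 5 h 37 °C; CellTiter-Glo 30 min RT; luminescence read; normalised to TOAB and DMSO controls.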

The nature of test [17]: qHTS assay to identify small molecule agonists of the AP-1 signaling pathway (AID 1159526; calls by dose curve).
Test [18] has as its target Vitamin D3 receptor (Homo sapiens) (UniProt P11473). Put plainly: qHTS assay to identify small molecule agonists of the vitamin D receptor (VDR) signaling pathway (AID 743222; calls by dose curve). An outline of the steps:
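VDR-bla cells were plated 4 h at 37C/5% CO2, then exposed to compounds in DMSO for 16 h. After LiveBLAzer B/G FRET substrate addition and 2 h at room temperature, beta-lactamase reporter fluorescence was read.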

For test [19] the target is unchanged. Put plainly: qHTS assay to identify small molecule antagonists of the vitamin D receptor (VDR) signaling pathway (AID 743223; active = well fitted inhibition curve with a large enough effect in the signal ratio in the repeat runs, not every such curve was filed as active; the % refers to the signal ratio). An outline of the steps:
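VDR-bla cells were treated with compound plus 3 nM final 1alpha,25-dihydroxyvitamin D3 for 16 h at 37C. Beta-lactamase reporter read by B/G FRET substrate fluorescence after 2 h at room temperature. qHTS format.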

Chain of Vitamin D3 receptor (Homo sapiens) (P11473 whole entry, looked up): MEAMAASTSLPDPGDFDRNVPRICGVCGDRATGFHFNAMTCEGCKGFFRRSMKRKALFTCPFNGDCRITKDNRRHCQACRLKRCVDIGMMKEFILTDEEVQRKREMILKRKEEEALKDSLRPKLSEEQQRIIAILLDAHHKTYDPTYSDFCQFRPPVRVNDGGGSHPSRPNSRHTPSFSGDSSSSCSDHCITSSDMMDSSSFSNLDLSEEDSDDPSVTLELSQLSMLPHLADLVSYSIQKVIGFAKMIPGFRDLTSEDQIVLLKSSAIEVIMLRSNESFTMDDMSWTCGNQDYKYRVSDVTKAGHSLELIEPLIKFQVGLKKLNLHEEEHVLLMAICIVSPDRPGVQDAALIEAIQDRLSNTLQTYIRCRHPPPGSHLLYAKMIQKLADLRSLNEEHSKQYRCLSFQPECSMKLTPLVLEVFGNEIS

As to `Cc1cccc(C)c1NC(=O)CN1CCCC1=O`, the Potency entry in test [1], in test [5], in test [7], in test [8], in test [15] and in test [17] was “inactive” in each case. Besides, the outcome in [2], in test [3], in test [4], in test [6], in test [9] and in test [10] was inactive. For the same compound, the result in [11], in test [12], in test [13], in test [14] and in test [16] was inactive.

In the case of `CN(C)C(=O)Cl`, the Potency result in test [1], in [5], in test [7], in [8], in test [15] and in test [17] was “inactive” in each case. In addition, the outcome in [2], in test [3], in test [4], in test [18], in test [19] and in test [9] was inactive. Also, the call in [10], in [11], in [12], in test [13], in test [14] and in test [16] was inactive.

Turning to `CCOC(=O)CC(SP(=O)(OC)OC)C(=O)OCC` (centres undefined), the Potency result in [1], in test [5], in test [7], in test [8], in [15] and in test [17] was “inactive” throughout. For the same compound, the compound was called inactive in [2], in [3], in test [4], in test [6], in test [10] and in test [11]. In addition, the compound was classed as inactive in test [12], in [13], in [14] and in test [16].

Take `OC[C@@H](O)[C@H]1O[C@@H]2O[C@H](C(Cl)(Cl)Cl)O[C@@H]2[C@H]1O`: the Potency result in test [1], in [5], in test [7], in test [8], in [15] and in [17] was “inactive” in each case. Further, the call in test [2], in test [3], in test [4], in test [9], in [10] and in test [11] was inactive. The result in test [12], in test [13], in [14] and in test [16] was inactive.

With `CCCOC(=O)c1ccccc1C(=O)OCCC`, the Potency entry in test [1], in test [5], in test [7], in [8], in test [15] and in [17] was “inactive” each time. In addition, the compound was called inactive in test [2], in test [3], in test [4], in [6], in test [10] and in test [11]. In addition, the compound was called inactive in test [12], in test [13], in test [14] and in test [16].

Turning to `CCSC(=O)N1CCCCCC1`, the Potency entry in test [1], in [5], in test [7], in [8], in [15] and in test [17] was “inactive” throughout. Moreover, the call in [2], in test [3], in test [4], in test [18], in test [19] and in test [9] was inactive. Also, the compound was called inactive in test [10], in [11], in [12], in test [13], in [14] and in test [16].

Regarding `CCOP(=S)(OCC)Oc1cc(C)nc(C(C)C)n1`, the Potency entry was “inactive and 54.9 µM (active)” in [1]; “inactive and 49 µM (active)” in [5]; “inactive and 43.6 µM (active)” in [7]; “inactive and 24.5 µM (active)” in test [8]. Besides, the call in test [2], in test [3], in test [4], in test [10], in [11] and in test [12] was inactive. In addition, the outcome in test [13], in test [14] and in test [16] was inactive. The Potency result in test [15] and in test [17] was “inactive” in each case.

Turning to `CNC(=O)O/N=C/C(C)(C)S(C)=O` (centres undefined), the Potency result in [1], in [5], in test [7], in [8], in [15] and in [17] was “inactive” in each case. For the same compound, the call in test [2], in [3], in test [4], in [6], in test [18] and in test [19] was inactive. The compound was classed as inactive in [10], in test [11], in test [12], in test [13], in test [14] and in test [16].
